Rows were chosen to be rich in hits. Some 21% of all compounds tested hit in one or more screens of this group.
Pf growth 96h = P. falciparum growth inhibition at 96 hours | P. falciparum luciferase reporter growth, 96 h | Potency, µM (doses to about 28.7 µM), inactives show at the highest dose activity change, negative = inhibition, actives largely listed as inhibitors | 320,000 compounds, 6.9% hits | AID 504834; also: potency is read from the fitted curve at half-maximal effect; % is scaled to controls: 0 for no effect and ±100 for the full control effect
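Readout is luminescence from an integrated firefly luciferase in P. falciparum. Red cells, 2% hematocrit and 0.05% parasitemia final, were cultured with compound through two parasite generations (96 hours) at 37 C, 5% CO2.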
NS1 inh = blocks influenza NS1 protein function; Potency, µM (highest dose often 46.1 µM), for the others: top-dose activity, positive = more growth; 270,000 compounds, 0.4% hits; AID 2326; calls by dose curve; also: potency is read from the fitted curve at half-maximal effect; actives are rising curves; nearly all actives have a fitted effect of over 50% in size
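S. cerevisiae expressing influenza A NS1, grown in glucose, washed, then diluted 1:100 into pH 6.0 -URA galactose medium with 23 nl compound. Growth recovery read as OD600; NS1-free strain serves as control.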
Pf growth 48h = inhibits P. falciparum growth in the first generation, 48 h; P. falciparum luciferase growth in erythrocytes, 48 h; Potency, µM (doses to about 28.7 µM), for inactives: top-dose activity change, negative = inhibition, most hits filed as inhibitors; 310,000 compounds, 5.9% hits; also: potency is read from the fitted curve at half-maximal effect; % is scaled to controls: 0 for no effect and ±100 for the full control effect
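Cell-based growth assay: transgenic P. falciparum expressing firefly luciferase, cultured in red cells within RPMI 1640 containing 0.5% w/v Albumax, 24 mM bicarbonate and gentamycin. A drop in luciferase activity indicates inhibition.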
Cycloheximide cs = counter-screen for Shiga toxin inhibitors: cycloheximide protein synthesis inhibition. cell reporter, cycloheximide protein synthesis inhibition counterscreen. max response, %. 300,000 compounds, 12% hits; in the data active = max response mostly above about 13%, no sharp cut-off; inactive = mostly below about 14%; also: read at 38.3 µM for the half of the compounds with a filed dose; 0% is about no effect
Shiga inhibitor = inhibitors of Shiga toxin in Vero cells; 290,000 compounds, 9.2% hits; inhibition, % at 38.7 µM; Vero cells, Shiga toxin protein synthesis inhibition reporter; AID 2315; in the data active = inhibition mostly above about 28%, no sharp cut-off; inactive = mostly below about 43%; also: 0% is about no effect
Starred values were filed as active, the others as inactive; ? = inconclusive; · = no result given; + = active, no number; [ ] = another dose, or the depositor's remark. Unless noted, calls follow the shape of the dose curve; as a rule, active = well fitted inhibition curve with a large enough effect; inconclusive = small, poorly fitted or top-dose-only effect, or another doubt; inactive = no such curve, though single readings can be large or run the other way.

SMILES | Pf growth 96h | NS1 inh | Pf growth 48h | Cycloheximide cs | Shiga inhibitor
COc1ccc(-c2ccc(OC)cc2)cc1 | 82% | · | ? | 34* | 13
CCc1ccc(-c2nc(CS(=O)CC(=O)O)c(C)o2)cc1 (centres undefined) | 101% | -3% | 125% | 46* | 53*
CN(CCOc1ccccc1)CC(=O)Nc1ccc(Cl)c(S(=O)(=O)N(C)C)c1 | 9.3µM* | · | -19% | 2 | -3
O=C1CN(C(=O)CSc2nc3ccccc3c(=O)n2CC2CCCO2)c2ccccc2N1 (centres undefined) | ? | · | -21% | 12 | -2
CCOc1ccc(-c2nc(CCl)cs2)cc1 | 421% | · | 211% | 34* | 153*
O=C(CN1CCN(c2ccccn2)CC1)Nc1ccccc1Br | ? | -5% | 5.2µM* | -2 | -5
CC(=O)N1CCN(c2ccc(NC(=O)c3ccccc3C)cc2)CC1 | -4% | 7% | 30% | 10* | 4
CCOC(=O)CN1C(=O)S/C(=C/c2ccc(OCc3ccc(C(=O)O)cc3)cc2)C1=O | ? | 3% | -1% | -2 | 3
Cn1c(C(=O)N2CCN(Cc3ccc4c(c3)OCO4)CC2)cc2sccc21 | 10µM* | -6% | ? | -8 | -18
CC(C)NC(=S)Nc1ccc2cn[nH]c2c1 | 11% | 13% | 0% | -1 | 27
CCOC(=O)c1c(/N=C/C2=C(O)CC(C)(C)CC2=O)sc(C)c1C | 1% | -2% | 7% | -3 | 22
CC(SCc1nc2sc3c(c2c(=O)[nH]1)CCCC3)C(=O)Nc1ccccn1 (centres undefined) | 19% | · | ? | · | ·
O=C(CCCOc1ccccc1)N1CCN(c2ccc(F)cc2)CC1 | 12µM* | -58% | · | 24* | 112
C/C(=N\NC(=O)c1ccccc1)c1c(O)n(Cc2ccccc2)c(=O)[nH]c1=O | 18% | -4% | 34% | 52* | 101*
COc1ccc(C(=O)Nc2cccc(-c3csc(C)n3)c2)cc1S(=O)(=O)N1CCCC1 | 13µM* | · | 12µM* | · | ·
Fc1ccc(-c2csc3ncnc(N4CCN(Cc5ccccc5)CC4)c23)cc1 | 9.3µM* | 5% | ? | 1 | -2
COc1ccccc1N(C)S(=O)(=O)c1ccc(C(=O)Nc2ccc(N3CCOCC3)cc2)cc1 | 0% | -7% | 0% | -4 | -7
COc1cccc(/C=C/C(=O)OCC(=O)c2ccc3c(c2)NC(=O)CO3)c1OC | -8% | 1% | ? | -1 | -13
Cc1cc(C)n(-c2nc3ccccc3c(=O)n2OCC(=O)Nc2c(C)cccc2C)n1 | 13µM* | -8% | ? | 1 | 3
O=C(NN=C(Cc1ccccc1)Cc1ccccc1)C1CC1 | 7% | · | -16% | 21* | 27
COc1ccc(OC)c(/C=C/C(=O)OCC(=O)Nc2nnc(-c3ccccc3)o2)c1 | -24% | · | ? | · | ·
CN1CCN(CP(=O)(N2CCOCC2)N2CCOCC2)CC1 | -23% | 5% | -4% | -1 | -8
Nc1cccc(Oc2cnccn2)c1 | 0% | 5% | · | -3 | -6
CC(C)CCN1C(=O)CCC1(C)C(=O)NC1CCCCCCC1 (centres undefined) | -1% | -4% | · | -2 | 18
O=C(NNc1cccc(Cl)n1)Nc1cccc(Cl)c1 | 13µM* | 4% | · | -7 | -15
SMILES | Pf growth 96h | NS1 inh | Pf growth 48h | Cycloheximide cs | Shiga inhibitor
Cc1ccc(S(=O)(=O)N(C(=O)c2ccncc2)c2ccc(OC(=O)c3ccncc3)c3ccccc23)cc1 | 9.3µM* | -21% | 10µM* | -3 | -15
O=c1[nH][nH]cc1C=Nc1cc(Cl)ccc1O | 6.6µM* | -3% | ? | 8 | -18
COc1ccc(Br)cc1CN(C)C(=O)CNC(=O)c1ccc2ccccc2c1 | ? | -21% | -14% | -4 | 13
CS(=O)(=O)N(CC(=O)N1CCc2ccccc2C1)c1ccc2c(c1)OCO2 | · | -8% | 13% | -5 | 5
CCN(c1ccccc1)S(=O)(=O)c1cccc(C(=O)N2CCN(S(=O)(=O)c3ccccc3)CC2)c1 | 8.3µM* | 15% | ? | 0 | -7
CCOC(=O)c1nn(-c2ccc([N+](=O)[O-])cc2)cc1O | 29% | 0% | 30% | 31* | 46*
CCOC(=O)NC1=NCC(C)S1 (centres undefined) | 1% | 5% | 42% | 5 | -11
Cn1c(=O)[nH]c(=O)c2c1nc(CN1CCN(c3ccc(F)cc3)CC1)n2CCc1ccccc1 | 10µM* | -1% | ? | -1 | -1
COc1cccc(F)c1C(C[N+](=O)[O-])c1c(N)n(C)c(=O)n(C)c1=O (centres undefined) | 13µM* | -88% | ? | -5 | -17
O=C(NCCCN1CCOCC1)c1ccc(/C=C2\Oc3ccccc3N(Cc3ccccc3F)C2=O)cc1 | 8.3µM* | 9% | -30% | -4 | -6
Cc1cc(NS(=O)(=O)c2ccc(NC(=O)/C=C/c3ccccc3Cl)cc2)no1 | 48% | 12% | -11% | -2 | -4
CCc1ccccc1N1C(=O)C2C3C=CC(CC3)C2C1=O (centres undefined) | ? | 4% | 4% | -6 | -1
COc1cc(/C=C2/CCC/C(=C\c3cc(O)c(OC)c(Cl)c3)C2=O)cc(Cl)c1O | 0.13µM* | -4% | ? | 0 | -20
Cc1nn(C2CCS(=O)(=O)C2)c(Cl)c1/C=C/C(=O)OCC(N)=O (centres undefined) | ? | 8% | 2% | 9 | -18
COc1ccc(OC)c(Cc2nnc(CCC(=O)N3CCCCC3c3nccs3)o2)c1 (centres undefined) | 28% | 0% | -11% | 43* | 87*
Cn1nnnc1N=N/C(=N/Nc1ccccc1)c1ccccc1 | ? | -73% | ? | 17* | 45
CCC1SC2=NC(C)=C(C(=O)OCCOC)C(c3ccc(C(=O)OC)cc3)N2C1=O (centres undefined) | 14% | 9% | -29% | -4 | -5
COc1cc(NS(=O)(=O)c2ccc(C)c(C)c2)c(OC)cc1Cl | 6.6µM* | -7% | -4% | -6 | -9
Cc1ccccc1C(=O)c1cccn1CC(=O)NCC1CCCO1 (centres undefined) | 10µM* | 0% | -2% | -1 | -23
Cc1nnc(SCC(=O)Nc2ccc(O)cc2)c2ccccc12 | 7% | -8% | 34% | 11 | -10
CCc1nc2ccc(C(=O)Nc3cccc(C(C)=O)c3)cc2nc1CC | ? | -13% | -14% | 11 | 20
CC(C)C(NS(=O)(=O)c1cccc2nsnc12)C(=O)NC1CCCCC1 (centres undefined) | 10µM* | 11% | 15% | 8 | -8
CC(=O)c1ccccc1NC(=O)COC(=O)/C=C/c1ccc(OC(F)F)cc1 | 3% | · | 1% | · | ·
CCCCCCCCCCCCCCCCCC(=O)OC[C@@H](O)[C@H]1OC[C@H](O)[C@H]1O | 13% | · | -4% | · | ·
CCn1cc(S(=O)(=O)Nc2cc(C)ccc2F)cn1 | -18% | 6% | 8% | 10 | -30
COc1ccc(CCNCc2cc3ccc(C)cc3[nH]c2=O)cc1OC | 13µM* | 1% | 17% | -4 | -6
CCOC(=O)c1ccc2ncc(C(=O)OCC)c(NCCN3CCOCC3)c2c1 | 5% | -15% | ? | -3 | 3
c1ccc2c(CNc3ccc(CNc4ncn[nH]4)cc3)cccc2c1 | ? | 11% | 14% | 23* | +

Source: PubChem BioAssay
